# Assay outcomes as filed in PubChem BioAssay.
# The list is not random: actives were taken first. Their share in the collection is about 5.8%.
# FLuc inh: inhibitors of firefly luciferase; P08659; purified firefly luciferase, luminescence, 8 min; Potency, µM (highest dose often 57.1 µM), for the others: at the top dose activity change, negative = inhibition, actives largely listed as inhibitors; 72,000 compounds, 2.2% hits; also: % is scaled to controls: 0 for no effect and ±100 for the full control effect; nearly all actives have a fitted effect of over 40% in size
#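 qHTS concentration-response profiling: light output of P. pyralis luciferase with luciferin and 10 uM ATP, imidazole buffer pH 7.2. Read by luminescence after 8-min room-temperature incubation.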
# HEK293 cAMP cs: parental HEK293 cAMP activation (counter-screen); parental HEK293 CNG cAMP sensor, membrane potential fluorescence; Potency, µM (highest dose often 57.1 µM), inactives show at the highest dose activation, most hits filed as activators; 73,000 compounds, 2.5% hits; also: % of control where 0% means no effect; nearly all actives have a fitted effect of over 55% in size
#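 Parental HEK 293 cells stably expressing a modified CNG channel (no TSHR) report cAMP rise as membrane depolarization. Membrane potential dye with 100 uM RO 20-1724 was loaded for 60 min at room temperature, then compound added for 30 min; fluorescence read at 590 nm.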
# GBA activity: alters purified human glucocerebrosidase activity. purified enzyme, resorufin glucoside fluorescence (screen aimed at inhibitors), 20 min. Potency, µM. 48,000 compounds, 1.1% hits. P04062; in the data active = potency below about 15 µM; inconclusive = mostly about 16 µM to 33 µM;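 also: the screen sought inhibitors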
# Target sequence (P04062 whole entry, looked up): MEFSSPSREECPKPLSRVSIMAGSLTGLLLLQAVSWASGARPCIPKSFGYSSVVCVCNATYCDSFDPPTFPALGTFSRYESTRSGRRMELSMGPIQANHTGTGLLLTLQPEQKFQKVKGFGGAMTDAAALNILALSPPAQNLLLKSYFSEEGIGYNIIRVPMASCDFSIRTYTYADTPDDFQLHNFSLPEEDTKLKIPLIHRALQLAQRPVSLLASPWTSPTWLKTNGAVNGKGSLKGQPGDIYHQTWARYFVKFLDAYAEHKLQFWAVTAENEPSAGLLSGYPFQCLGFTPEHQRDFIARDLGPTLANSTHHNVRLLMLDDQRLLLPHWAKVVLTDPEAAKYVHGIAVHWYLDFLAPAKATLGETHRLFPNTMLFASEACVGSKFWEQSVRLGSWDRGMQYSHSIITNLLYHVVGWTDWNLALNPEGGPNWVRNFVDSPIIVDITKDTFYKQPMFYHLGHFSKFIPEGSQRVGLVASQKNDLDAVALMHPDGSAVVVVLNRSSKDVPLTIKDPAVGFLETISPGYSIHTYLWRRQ
#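 Wild-type enzyme at 0.2 nM final in 50mM citric acid/KH2PO4, 10mM sodium taurocholate, 0.01% tween-20, pH 5.9, with resorufin beta-D-glucopyranoside at 30 uM final. Compounds titrated, 20 min at RT, red fluorescence read; AC50 from titration.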
# TSHR ag: agonists of human thyroid stimulating hormone receptor; P16473; HEK293-CNG-TSHR cells (CNG channel as cAMP sensor), membrane potential dye, cAMP; Potency, µM (doses to about 57.1 µM), inactives show at the highest dose activation, actives largely listed as activators; 73,000 compounds, 0.48% hits; active = well fitted activation curve with a large enough effect in the main read-out, with a control signal flat, not every such curve was filed as active; inconclusive = small, poorly fitted or top-dose-only effect, or a change in a side signal; inactive = no such curve, though single readings can be large or run the other way; % of control where 0% means no effect;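 also: the control signal comes from parental cells without the receptor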
#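 HEK 293 cells stably expressing TSHR and a modified CNG channel, with CNG-only parental cells as counterscreen, were preloaded 60 min at room temperature with membrane potential dye containing 100 uM RO 20-1724. Compound exposure was 30 min, and depolarization was read as fluorescence at 590 nm.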
# Bst PK mod: modulators of Bacillus stearothermophilus pyruvate kinase | Potency, µM | 51,000 compounds, 1.2% hits | purified pyruvate kinase, luminescence ATP production; ribose 5-phosphate activator present at AC10; in the data active = potency below about 11 µM; inconclusive = mostly about 12 µM to 25 µM;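 the screen sought inhibitors and activators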;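 also: scaled between full activation by ribose 5 phosphate and full inhibition by luteolin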
# * = called active by the depositor; i = inactive; ? = inconclusive; . = no result given; [ ] = another dose, or the depositor's remark. Unless noted, calls follow the shape of the dose curve; as a rule, active = well fitted curve in the direction sought with a large enough effect; inconclusive = small, poorly fitted or top-dose-only effect, or another doubt; inactive = no such curve, though single readings can be large; an effect the other way counts as inactive or inconclusive. Potency is read from the fitted curve at half-maximal effect.
SMILES,FLuc inh,HEK293 cAMP cs,GBA activity,TSHR ag,Bst PK mod
CNc1oc(-c2ccc(Cl)cc2)nc1C#N,-2%[25.5 µM],.,.,.,3.1*
CC1CCCC(C)N1C(=O)c1cc(-c2cccs2)on1 (stereo not given),-5%,16%,>77,20µM*,>57
COc1ccc(OC)c(C2=Nn3c(nnc3-c3cccc(OC(C)C)c3)SC2)c1,-1%,25µM*,>77,?,>57
O=C(C1CCCN(S(=O)(=O)c2ccccc2)C1)N1CCN(c2ncccn2)CC1 (stereo not given),4%,8%,>77,-2%,>57
COc1ncc2nc(CCc3ccccc3)c(=O)n(CCc3ccccc3)c2n1,-1%[11.4 µM],?,.,?,.
COc1ccccc1CN1CC[C@@]2(CCCN(C(=O)c3cc(C(F)(F)F)cc(C(F)(F)F)c3)C2)C1,2%[11.4 µM],?,.,?,.
O=C(OCc1c(Cl)cccc1Cl)c1cnccn1,1%,5%,>77,0%,4.7*
O=C(Nc1cnc2ccccc2c1)N1CCOCC1,-7%,9%,>77,-5%,>11
CCOC(=O)C1=C(C)NC(=O)N[C@@H]1c1coc2cc(C)cc(C)c2c1=O,2%[11.4 µM],0%[11.4 µM],.,2%[11.4 µM],.
O=C(CSc1nnc(-c2ccco2)n1Cc1ccccc1)c1ccccc1,-16%,19%,>77,3%[11.4 µM],>57
COC(=O)c1ccc(OC)c(CSc2nnc(COc3ccc(OC)cc3)o2)c1,0%,13µM*,>77,?,>57
C=CCOC(=O)C1=C(C)NC(SCC(=O)OCC)=C(C#N)C1c1ccc(O)c(OC)c1 (stereo not given),1%,-1%,.,9%,>57
COC(=O)c1ccc(OC)c(CSc2nnc(COc3cccc(C)c3)o2)c1,-7%,?,>77,?,>57
COc1ccc(-c2noc(CCC(=O)NCCN(C)Cc3ccccc3)n2)cc1,0%,?,.,?,>57
N#Cc1ccc(CN2CCCC3(CCN(C(=O)c4cccc(F)c4)CC3)C2)cc1,0%[11.4 µM],?,.,?,.
O=C(Nc1ccccc1)c1cc([N+](=O)[O-])ccc1Cl,?,-31%,.,?,.
Cc1nc(-c2ccc3c(c2)OCO3)cs1,.,2%,.,5%,.
COc1ccc2nc(NC(=O)c3cnccn3)sc2c1,13µM*,-5%,>77,-7%,i
O=C(COC(=O)c1cc2ccccc2o1)c1ccccc1,13µM*,8%[11.4 µM],.,3%[11.4 µM],.
COc1ccc(C(C(=O)NC2CCCC2)N(CCN(C)C)C(=O)c2snc(C(N)=O)c2N)cc1 (stereo not given),2%,19%,>77,6%,>57
Cc1cc(C(=O)NCCC2=CCCCC2)c(C)o1,16µM*,25%,>77,14%,.
COc1ccc(/C=C/C2=CC3(C)CC2(C)C(c2ccc(OC)cc2)CC3=O)cc1 (stereo not given),.,3%[11.4 µM],.,9%[11.4 µM],.
O=C1c2ccccc2C(=O)N1Cc1ccco1,1%,3%,>77,-1%,>57
Cc1oc(-c2nc3ccccc3n2C)cc1C(=O)c1ccccc1,2.5µM*,25µM*,>77,?,3.4*
Cc1cc(N)n2ncc(-c3ccccc3)c2n1,25µM*,-33%,.,?,4.8*
SMILES,FLuc inh,HEK293 cAMP cs,GBA activity,TSHR ag,Bst PK mod
CCCC(=O)N(C)c1nnc(-c2ccc(OC)cc2)s1,16µM*,28%,>77,4%,i
C[C@H]1C[C@H]2[C@H]3CCC4=CC(=O)C=C[C@@]4(C)[C@]3(F)[C@H](O)C[C@]2(C)[C@@]1(O)C(=O)COP(=O)(O)O,1%[11.4 µM],-1%[11.4 µM],.,-1%[11.4 µM],.
CCOC(=O)c1oc2ccccc2c1CSc1nnnn1-c1ccccc1,0%,16µM*,>77,?,>57
CC(=O)NCCNc1ncnc2ccc(-c3ccc(C(=O)N(C)C)cc3)cc12,-2%[2.29 µM],-19%,.,1%,.
Cn1c(N)nc2c(nc(OCc3ccccc3)n2[C@@H]2O[C@H](CO)[C@@H](O)[C@@H]2O)c1=O,0%[11.4 µM],5%[11.4 µM],.,-1%[11.4 µM],.
O=C1NC(=O)C(CC(=O)N(Cc2ccco2)C2(C(=O)NC3CCCC3)CCCCC2)N1 (stereo not given),-1%,?,>77,?,>57
CCS(=O)(=O)NCCc1cc2c(OC)ccc(OC)c2[nH]c1=O,5%,9%,>77,-5%,11*
Cc1ccc(C2=N/C(=C/N3CCOCC3)C(=O)O2)cc1,20µM*,-3%,>77,-5%,.
Cc1ccc(OCc2nn3c(-c4ccco4)nnc3s2)cc1,-2%,?,>77,?,.
NC(=O)c1nsc(C(=O)N(CCc2ccccc2)C(C(=O)NC2CCCC2)c2ccco2)c1N (stereo not given),3%,6.3µM*,.,?,>57
CC(C)C[C@@H](CC(=O)N[C@H](CC(=O)N[C@@H]1CCCC[C@H]1C(=O)N[C@H](CC(=O)N[C@@H](CCC(=O)O)CC(=O)O)Cc1c[nH]c2ccccc12)C(C)C)NC(=O)[C@@H]1CCCC[C@H]1N,.,-2%,.,1%,.
O=C(Nc1nc2ccccc2n1CCOc1ccc(Cl)cc1)c1ccco1,2%,25µM*,.,?,.
COc1ccc2nc3c(cc2c1)c(NC(=O)c1cccs1)nn3CC(C)C,13µM*,-7%,?,.,i
CN(Cc1ccco1)c1nc(-c2ccc3c(c2)OCO3)nc2ccccc12,-1%[2.29 µM],?,.,?,.
CCOC(=O)C1CCCN(c2ncnc3c2oc2ccccc23)C1 (stereo not given),0%,?,?,?,.
O=C(c1cc(-c2ccc(Cl)c(Cl)c2)on1)N1CCCC1,-4%,0%,.,2%,.
Cn1c(=O)c2c(nc(CN3CCN(c4ccccc4)CC3)n2CCc2ccccc2)n(C)c1=O,-2%,?,>77,?,>57
c1ccc2c(c1)Cn1c-2nc2ccccc21,13µM*,16µM*,?,?,?
CCCC(c1nnnn1Cc1ccc(OC)cc1)N1CCN(c2ccccc2OC)CC1 (stereo not given),2%,25µM*,i,?,>57
O=C(CSc1nc2ccccc2nc1SCC(=O)N1CCCCC1)N1CCCCC1,.,17%,.,25µM*,.
CCN(CCCNC(=O)CCc1nc(-c2ccc(OC)cc2)no1)c1cccc(C)c1,0%,18%,.,13µM*,>57
c1ccc(CNc2ncnc3c2cnn3-c2ccccc2)cc1,-5%,?,?,?,>57
CC1=C(C(=O)OCc2ccc3c(c2)OCO3)C(c2ccc(F)cc2)NC(=O)N1 (stereo not given),3%,?,>77,?,>57
CCCCn1c(=N)n(CC(=O)C(C)(C)C)c2ccccc21,1%,2%,>77,12%,>57
COc1ccc(-n2c(=O)c(-c3cccs3)nc3cnc(N4CCNCC4)nc32)cc1,0%[11.4 µM],-20%,.,-12%,.
SMILES,FLuc inh,HEK293 cAMP cs,GBA activity,TSHR ag,Bst PK mod
CCOC(=O)c1cnc(SCC(=O)N2CCN(c3ccccc3)CC2)nc1N,0%,10%,>77,14%,>57
Cc1cc(C(=O)Nc2ccccn2)no1,-19%,1%,>77,-1%,>57
Oc1ccccc1OCc1nc2ccccc2s1,20µM*,-8%[11.4 µM],.,-4%[11.4 µM],.
On1onc2c3cc(-c4ccccc4)nc3ccc21,-6%,-28%,15*,-39%,i
Cc1nc2ccccc2c2c1C(=O)N(CCC1=CCCCC1)C2=O,0%,?,14*,?,>57
O=C(NC1CCCCC1)N(Cc1ccccc1)Cc1ccco1,0%,16µM*,.,?,.
COc1ccccc1NC(=O)CN1CCN(c2ccc(Cl)cc2)CC1,3%,20µM*,>77,?,>57
COc1c(O)cc2oc3cc(O)c(CC=C(C)C)c(O)c3c(=O)c2c1CC=C(C)C,1%[11.4 µM],-11%,.,0%,.
N=C(N)SCc1ccc(Cl)cc1Cl (tested in a mixture with another compound),1%[11.4 µM],13%[11.4 µM],.,10%[11.4 µM],.
Cc1ccc2c(c1)c1ncnc(N3CCN(c4ccccc4)CC3)c1n2C,7%,25µM*,>77,?,.
O=C(Nc1ccc(-c2cn3ccccc3n2)cc1)c1cc(Br)ccc1O,-2%[11.4 µM],-3%[11.4 µM],.,2%[11.4 µM],.
